# According to PubChem BioAssay (NCATS):
# Inconclusive results are not listed. The source made the active and inactive calls. Unless noted, the call rests on the fitted dose curve; in most records, active means well fitted curve in the direction sought with a large enough effect; inconclusive means small, poorly fitted or top-dose-only effect, or another doubt; inactive means no such curve, though single readings can be large; an effect the other way counts as inactive or inconclusive.
# Columns and labels:
# [1] = Confirmation and Secondary Assay for Modulators of Hemoglobin Beta Chain Splicing at IVS2 654 locus (AID 910);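 further: HeLa cells stably carrying EGFP split by mutant beta-globin IVS2-654 intron; % of control where 0% means no effect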
# Method in brief: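 HeLa cells stably expressing EGFP interrupted by β-globin IVS2-654 intron, seeded overnight in Opti-MEM/2% FCS, then treated 2 days at 37 °C. Restored splicing read as total peak GFP intensity per well by laser scanning cytometry (488 nm excitation, 500–520 nm emission); 500 nM antisense PNA as control.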
# [2] = qHTS Assay for Lipid Storage Modulators (AID 1519; calls by dose curve; on activity change, negative = inhibition: on the % scale 0 is the no-effect control and ±100 the full control effect); details: Drosophila S3 cells, BODIPY lipid droplet/cell ratio, laser cytometry, cells loaded with oleic acid; for activity change, negative = inhibition: at 57.5 µM (top of the series)
# Method in brief: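 Cells seeded at 5,000 per well were treated with compounds over a concentration series and loaded with oleic acid (400 uM, as added). Lipid droplet fluorescence (488 nm excitation, 500-530 nm channel) was read by laser-scanning cytometry and normalized to 20 uM Triacsin C.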
# [3] = target: Luciferin 4-monooxygenase (Photinus pyralis) (UniProt P08659); assay: Biochemical firefly luciferase enzyme assay for NPC (AID 624030);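 further: purified P. pyralis luciferase at 10 nM with luciferin and ATP substrate; 0% = DMSO and -100% = full luciferase inhibition by PTC124 control; nearly all actives have a fitted effect of over 70% in size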
# Sequence of Luciferin 4-monooxygenase (Photinus pyralis) (P08659 whole entry, looked up): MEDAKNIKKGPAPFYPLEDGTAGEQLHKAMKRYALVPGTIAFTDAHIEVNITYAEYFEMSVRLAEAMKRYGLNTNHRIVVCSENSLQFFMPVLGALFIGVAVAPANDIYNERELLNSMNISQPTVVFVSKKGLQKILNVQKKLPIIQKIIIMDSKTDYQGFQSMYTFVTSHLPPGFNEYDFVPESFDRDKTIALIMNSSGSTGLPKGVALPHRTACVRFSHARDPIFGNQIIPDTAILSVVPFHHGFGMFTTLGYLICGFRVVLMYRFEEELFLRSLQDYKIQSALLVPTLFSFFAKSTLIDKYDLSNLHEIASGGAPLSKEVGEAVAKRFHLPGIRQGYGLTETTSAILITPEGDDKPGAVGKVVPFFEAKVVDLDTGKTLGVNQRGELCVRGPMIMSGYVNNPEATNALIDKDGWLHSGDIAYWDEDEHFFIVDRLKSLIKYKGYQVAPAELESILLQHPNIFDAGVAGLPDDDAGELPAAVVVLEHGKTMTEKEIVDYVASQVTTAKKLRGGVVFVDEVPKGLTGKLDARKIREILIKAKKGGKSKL
# Method in brief: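 Purified P. pyralis luciferase at 10 nM in 50 mM Tris Acetate (final), luminescence read within 5 minutes of enzyme addition to compounds. Activity normalised to PTC124 versus DMSO; concentration-response curves classed by r2, magnitude and activity.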
# [4] = Confirmation and Secondary Assay for Modulators of Hemoglobin Beta Chain Splicing at IVS2 705 locus (AID 930);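 further: HeLa cells stably expressing the EGFP-705 splicing reporter; GFP fluorescence per well restored by corrected splicing of the IVS2-705 intron in EGFP; % of control where 0% means no effect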
# Method in brief: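 HeLa EGFP-705 reporter; 500 cells/well, o/n 37C 5% CO2; cpd 2 d; 488 ex/500-520 em laser scan; total peak GFP intensity/well. Ref: 500 nM […] antisense PNA.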
# [5] = target: Ubiquitin carboxyl-terminal hydrolase 1 (Homo sapiens) (UniProt O94782); assay: Inhibitors of USP1/UAF1: Pilot qHTS (AID 504865);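 further: rhodamine fluorescence freed from ubiquitin-rhodamine substrate followed over time; top concentration of the series differs between compounds; on the % scale 0 is the no-effect control and ±100 the full control effect; nearly all actives have a fitted effect of over 35% in size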
# Sequence of Ubiquitin carboxyl-terminal hydrolase 1 (Homo sapiens) (O94782 whole entry, looked up): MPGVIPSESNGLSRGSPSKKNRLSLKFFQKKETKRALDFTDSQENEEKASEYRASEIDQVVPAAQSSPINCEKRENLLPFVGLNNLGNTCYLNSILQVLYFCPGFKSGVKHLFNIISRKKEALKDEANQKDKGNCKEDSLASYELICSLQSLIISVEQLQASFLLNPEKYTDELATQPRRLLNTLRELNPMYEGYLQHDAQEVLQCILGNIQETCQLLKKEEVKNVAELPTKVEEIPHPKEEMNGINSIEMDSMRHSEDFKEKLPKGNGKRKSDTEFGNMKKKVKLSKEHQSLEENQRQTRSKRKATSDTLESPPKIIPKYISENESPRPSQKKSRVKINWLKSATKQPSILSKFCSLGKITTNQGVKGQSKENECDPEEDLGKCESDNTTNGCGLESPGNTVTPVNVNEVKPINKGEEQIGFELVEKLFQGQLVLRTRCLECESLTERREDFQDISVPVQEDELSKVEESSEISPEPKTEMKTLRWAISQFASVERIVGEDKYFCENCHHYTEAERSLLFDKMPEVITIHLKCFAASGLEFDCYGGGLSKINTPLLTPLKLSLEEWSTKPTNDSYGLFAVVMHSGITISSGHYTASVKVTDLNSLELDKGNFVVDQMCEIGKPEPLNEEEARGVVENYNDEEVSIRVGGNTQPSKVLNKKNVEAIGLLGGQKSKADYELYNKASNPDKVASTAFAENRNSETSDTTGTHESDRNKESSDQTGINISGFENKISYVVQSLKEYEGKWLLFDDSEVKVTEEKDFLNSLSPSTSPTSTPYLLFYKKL
# Method in brief: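 Enzyme-free wells gave the negative control, while test wells held 1nM USP1/UAF1 preincubated with compound for 15 min at room temperature. Ub-Rho at 150nM final started the reaction, and fluorescence at 480/540 nm was recorded kinetically.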
# [6] = target: Cytochrome P450 3A4 (Homo sapiens) (UniProt P08684); assay: qHTS Assay for Inhibitors and Substrates of Cytochrome P450 3A4 (AID 884); further: nearly all actives have a fitted effect of over 50% in size; further: potency means the concentration at half of the fitted maximal effect; on activity change, negative = inhibition: on the % scale 0 is the no-effect control and ±100 the full control effect
# Sequence of Cytochrome P450 3A4 (Homo sapiens) (P08684 whole entry, looked up): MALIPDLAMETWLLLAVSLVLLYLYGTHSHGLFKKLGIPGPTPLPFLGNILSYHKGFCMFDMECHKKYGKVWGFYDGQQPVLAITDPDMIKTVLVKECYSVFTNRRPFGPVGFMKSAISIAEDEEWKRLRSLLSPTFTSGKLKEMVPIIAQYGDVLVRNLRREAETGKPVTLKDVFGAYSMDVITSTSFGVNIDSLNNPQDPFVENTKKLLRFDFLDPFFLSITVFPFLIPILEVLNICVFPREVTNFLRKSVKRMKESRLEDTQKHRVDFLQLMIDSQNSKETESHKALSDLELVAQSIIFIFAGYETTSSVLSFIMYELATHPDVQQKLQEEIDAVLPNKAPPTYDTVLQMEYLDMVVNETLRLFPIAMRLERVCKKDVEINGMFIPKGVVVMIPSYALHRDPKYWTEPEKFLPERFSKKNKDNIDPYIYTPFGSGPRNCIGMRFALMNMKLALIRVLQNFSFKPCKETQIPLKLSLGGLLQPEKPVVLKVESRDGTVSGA
# Method in brief: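 Luminescent readout of luciferin produced by CYP3A4 (20 nM) dealkylation of Luciferin-PPXE, 25 uM (its KM). NADPH-driven reaction ran 60 min at RT after 10 min compound preincubation; data scaled to 57 uM ketoconazole as 100% inhibition.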
# [7] = target: Cytochrome P450 3A4 (Homo sapiens) (UniProt P08684); assay: qHTS Assay for Activators of Cytochrome P450 3A4 (AID 885); further: nearly all actives have a fitted effect of over 65% in size
# Method in brief: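 CYP3A4 activity: Luciferin-PPXE O-dealkylation, 25uM substrate, 200mM KPO4, RT throughout. Read-out is luciferase luminescence; higher values reflect activation.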
# [8] = target: DNA dC->dU-editing enzyme APOBEC-3G (Homo sapiens) (UniProt Q9HC16); assay: qHTS for inhibitors of Vif-A3G interactions: Validation (AID 588379); further: 0% is about no effect
# Sequence of DNA dC->dU-editing enzyme APOBEC-3G (Homo sapiens) (Q9HC16 whole entry, looked up): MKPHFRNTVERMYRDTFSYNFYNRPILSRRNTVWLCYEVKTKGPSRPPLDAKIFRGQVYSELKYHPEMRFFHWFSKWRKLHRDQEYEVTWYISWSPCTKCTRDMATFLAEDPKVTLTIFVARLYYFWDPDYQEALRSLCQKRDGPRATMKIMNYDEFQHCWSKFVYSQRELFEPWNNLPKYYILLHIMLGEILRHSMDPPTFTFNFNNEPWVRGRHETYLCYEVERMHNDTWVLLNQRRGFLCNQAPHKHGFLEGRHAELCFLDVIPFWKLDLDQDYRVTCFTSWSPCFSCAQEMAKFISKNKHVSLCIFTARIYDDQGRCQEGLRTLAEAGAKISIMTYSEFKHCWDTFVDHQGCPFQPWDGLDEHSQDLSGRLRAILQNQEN
# Method in brief: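 Yellow fluorescence (Ex 488, Em 500-530) of Vif-coexpressing HeLa A3G-eYFP cells, scanned by Acumen cytometer, reports blocked A3G degradation. Cells plated at 700/well overnight at 37 deg C before compound addition, then a further overnight compound incubation at 37 deg C.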
# [9] = measured here: cell count channel max response
# [10] = measured here: lipid channel max response
Compound,Potency [1],"activity change, negative = inhibition [2]","max response [2, 9] [%]","max response [2, 10] [%]",Potency [3],Potency [4],Potency [5],Potency [6],Potency [7],outcome [8]
CO/N=C(\C(=O)NC1C(=O)N2C(C(=O)OCOC(=O)C(C)(C)C)=C(/C=C\c3scnc3C)CSC12)c1csc(N)n1 (centres undefined),inactive,12.3% (inactive),-4.33,11.5,inactive,–,–,–,–,–
Oc1ccc2c(c1)OC(c1ccc(O)c(O)c1)C(O)C2 (centres undefined),inactive,6.52% (inactive),-5.73,1.34,–,inactive,inactive,–,–,–
CC1=C(C(=O)O)N2C(=O)C(NC(=O)C(N)c3ccc(O)cc3)C2SC1 (centres undefined),inactive,7.51% (inactive),4.8,14.9,–,inactive,inactive,–,–,–
COc1ccc(CC(=O)c2ccc(O)cc2O)cc1,inactive,4.14% (inactive),-22.7,-16.5,–,inactive,–,12.6 µM (active),inactive,–
C[C@H]1C[C@]2(O[C@@H]2C)C(=O)O[C@@H]2CCN(C)C/C=C(/COC(=O)[C@]1(C)O)C2=O,–,-0.98% (inactive),-19.3,-21.3,–,–,–,–,inactive,inactive
COC(=O)C1C(O)CC[C@@H]2CN3CCc4c([nH]c5ccccc45)C3C[C@@H]12 (some centres undefined),inactive,4.48% (inactive),19.7,26.3,–,inactive,inactive,–,–,–
COc1ccc(C2CC(=O)c3c(O)cc(OC4OC(COC5OC(C)C(O)C(O)C5O)C(O)C(O)C4O)cc3O2)cc1O (centres undefined),–,-2.69% (inactive),-19,-20.2,–,–,–,inactive,–,inactive
Cc1onc(-c2ccccc2Cl)c1C(=O)NC1C(=O)N2C1SC(C)(C)C2C(=O)O (centres undefined),inactive,9.93% (inactive),11.3,24.6,–,inactive,inactive,–,–,–
COc1ccc2c(c1)OC/C(=C\c1ccc(OC)c(O)c1)C2=O,inactive,-9.54% (inactive),2.46,-8.22,–,inactive,–,10 µM (active),inactive,–
NC(Cc1c[nH]c2ccccc12)C(=O)NCC(=O)O (centres undefined),–,2.26% (inactive),-12.4,-10.5,–,–,–,inactive,–,inactive
C=C1CC[C@@H]2O[C@@]2(C)CC[C@H]2[C@H]1CC2(C)C,–,1.31% (inactive),22.2,21.2,–,–,–,–,–,inactive
C[C@]12CCC3c4ccc(OS(=O)(=O)O)cc4CCC3C1CCC2=O (some centres undefined),inactive,9.98% (inactive),6.42,22.2,–,inactive,inactive,–,–,–
COc1ccc(/C=C/C(=O)c2ccc(O)cc2O)cc1,inactive,5.71% (inactive),11.7,19.5,–,inactive,–,2.51 µM (active),inactive,–
C=C1C[C@@]23C[C@@]1(O)CC[C@@H]2[C@]12C=C[C@@H](O)[C@](C)(C(=O)O1)[C@@H]2[C@@H]3C(=O)O,–,-1.64% (inactive),0.496,0.595,–,–,–,–,–,inactive
